# Hits are enriched below; roughly 3% of the tested compounds scored in any of these assays.
# 12-LOX inh – inhibitors of human 12S-lipoxygenase ALOX12. P18054. purified 12hLO, xylenol orange hydroperoxide absorbance. Potency, µM (titrated, usually from 108 µM), usual class: inhibitors. 580,000 compounds, 1.1% hits
# Target sequence (P18054 whole entry, looked up): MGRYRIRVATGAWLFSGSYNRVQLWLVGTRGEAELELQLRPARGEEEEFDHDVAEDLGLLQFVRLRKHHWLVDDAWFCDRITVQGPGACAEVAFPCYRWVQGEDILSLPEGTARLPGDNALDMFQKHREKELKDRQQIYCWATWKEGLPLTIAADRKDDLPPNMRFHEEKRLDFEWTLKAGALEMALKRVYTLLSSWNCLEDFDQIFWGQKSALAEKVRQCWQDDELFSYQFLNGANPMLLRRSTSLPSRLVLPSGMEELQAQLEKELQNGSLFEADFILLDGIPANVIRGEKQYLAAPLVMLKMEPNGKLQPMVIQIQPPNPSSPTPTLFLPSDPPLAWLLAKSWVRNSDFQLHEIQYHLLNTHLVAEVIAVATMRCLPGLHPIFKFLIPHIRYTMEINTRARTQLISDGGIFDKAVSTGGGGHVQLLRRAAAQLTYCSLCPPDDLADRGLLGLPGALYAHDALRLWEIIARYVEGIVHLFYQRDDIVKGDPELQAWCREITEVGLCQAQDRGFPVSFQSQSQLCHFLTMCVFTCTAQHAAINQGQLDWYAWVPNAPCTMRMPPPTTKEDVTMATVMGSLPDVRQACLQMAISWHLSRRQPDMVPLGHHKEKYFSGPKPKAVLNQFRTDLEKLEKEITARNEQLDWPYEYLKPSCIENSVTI
#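 Purified human 12hLO at 150 nM in 25 mM Hepes, 0.01% Triton X-100, pH 7.0, preincubated 15 min at room temperature with compound. Reaction started with 40 uM arachidonic acid, 30 min at room temperature. Hydroperoxide measured by Fe-xylenol orange, 573/405 nm absorbance ratio.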
# GCN5L2 inh – blocks human GCN5L2 histone acetyltransferase; Q92830; GCN5L2 HAT assay, ThioGlo1 CoA-SH fluorescence; Potency, µM (doses to about 58.9 µM), hits mostly inhibitors; 390,000 compounds, 0.21% hits
#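 qHTS, 1536-well. 20nM enzyme, pH 7.5 HEPES/EDTA/Tween-20 buffer; 15 min compound preinc., RT. Start: 75uM H3(1-25), 70uM AcCoA, 50uM ThioGlo1. Read Ex340/Em540 at t=0 (autofluorescence flag) and t=20 min.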
# PLK1 PBD block – PLK1 (human) polo-box domain binding inhibition; P53350; Plk1 PBD binding of FITC phosphopeptide, fluorescence polarization; Potency, µM, actives largely listed as inhibitors; 360,000 compounds, 2.8% hits; AID 720504; further: series mostly up to about 57 µM; nearly all actives have a fitted effect of over 65% in size
# VDR inh – blocks the human vitamin D receptor; P11473; VDR-SRC2-3 peptide fluorescence polarization, 2 h; Potency, µM, usual class: inhibitors; 400,000 compounds, 0.93% hits
#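 Fluorescence polarization assay of small-molecule disruption of VDR binding to coregulator peptide SRC2-3. Compounds and controls pin-transferred, then read after 2 h incubation at ambient room temperature.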
# Numbers stand for hits; i = inactive; ? = inconclusive; nt = no result given. The call rests on the fitted dose curve; in most records, active means well fitted curve in the direction sought with a large enough effect; inconclusive means small, poorly fitted or top-dose-only effect, or another doubt; inactive means no such curve, though single readings can be large; an effect the other way counts as inactive or inconclusive.
SMILES,12-LOX inh,GCN5L2 inh,PLK1 PBD block,VDR inh
COc1cc(/C=C/C(=O)OCC(=O)Nc2ccc(S(N)(=O)=O)cc2)ccc1O,i,i,13.4µM,i
CCOC(=O)C1=NN(C(C)=O)C2(CC(=O)N(c3cccc(C)c3)C2=O)C1 (stereo not given),i,i,27µM,i
CC(N1CCOC1=O)S(=O)(=O)c1ccccc1 (stereo not given),35µM,i,i,i
CC/C=C/CCO,i,nt,nt,nt
COC(=O)c1ccc(C(=O)OC)c(NC(=O)CSc2cccc[n+]2[O-])c1,i,i,24µM,i
CCOc1cc(/C=N/NC(=O)c2ccccn2)ccc1OC(=O)c1cccs1,i,?,i,i
Cc1ccc(S(=O)(=O)NC2CC2)cc1C(=O)Nc1cccc2c1CCCC2,i,nt,nt,nt
O=C(NNC(=O)C1CCCC1)c1ccc(CSc2ccc(Cl)cc2)cc1,i,nt,nt,nt
CC(C)NS(=O)(=O)c1ccc(Cl)c(C(=O)NCc2ccc(-c3nc4ccccc4s3)o2)c1,16µM,nt,nt,nt
Clc1ccccc1-c1cc(NCc2ccccc2)ncn1,?,?,nt,45µM
CC(C)(C)c1cc(NC(=O)Nc2ccc(Cl)c(Cl)c2)no1,i,nt,nt,nt
Cc1c(-c2ccccc2)oc2c(C(=O)OCC(=O)NCC3CCCCC3)cccc2c1=O,i,nt,nt,nt
Cc1ccc(/C=N/n2c(C)nnc2C)o1,i,i,21.2µM,?
Cc1cccc(NC(=S)NNC(=O)c2csc3c2CCC(C)C3)c1 (stereo not given),?,i,i,i
CC1CCC(NCCNC(=O)c2ccco2)CC1 (stereo not given),2.8µM,i,i,i
N#Cc1ccc(COc2ccccc2C(N)=O)cc1,i,nt,nt,nt
COc1ccc2[nH]c(C(=O)N3CCN4CCS(=O)(=O)N(C5CC5)C(=O)C4C3)cc2c1 (stereo not given),22µM,nt,nt,nt
C[C@H]1CN([C@@H](C)CO)C(=O)c2cc(NS(=O)(=O)c3ccc(Cl)cc3)ccc2O[C@@H]1CN(C)CC1CCCCC1,?,i,i,89µM
Cc1ccc(C)c(N/N=C2\CCCNC2=O)c1,8.9µM,i,i,i
COc1ccc(-c2cc(OC(=O)c3cccc(Br)c3)c3c(C)oc(C)c3c(=O)c2)cc1,4.5µM,nt,nt,nt
Clc1ccc(N/N=C/c2ccncc2)cc1Cl,?,i,i,i
Fc1ccc(NC(=S)NCCc2ccccc2)c(F)c1F,i,i,i,i
O=C1NC(c2ccc3c(c2)OCO3)Nc2ccccc21 (stereo not given),i,i,i,i
CC(C(=O)Nc1ccccc1-c1ccccc1)N(C)Cc1nc2ccccc2c(=O)[nH]1 (stereo not given),i,i,6.7µM,?
O=C1CCN2C=Nc3cccc4ccc1c2c34,i,?,3.8µM,i
SMILES,12-LOX inh,GCN5L2 inh,PLK1 PBD block,VDR inh
Cc1cc(=O)oc2cc(OCC(=O)N3CCOCC3)ccc12,?,?,27µM,i
O=C(Cc1c[nH]c2ccccc12)NCc1ccc(Cl)cc1Cl,i,i,30µM,i
O=C(O)c1cccc(-n2cccc2/C=C\[N+](=O)[O-])c1,?,?,27µM,?
O=C(OCc1nc2ccccc2o1)c1cccc(S(=O)(=O)N2CCCCCC2)c1,i,nt,nt,nt
O=C(CCc1ncc(-c2ccc(Cl)cc2)o1)N1CCSCC1,i,nt,nt,nt
O=C(/C=C/c1cn(-c2ccccc2)nc1-c1cccnc1)N1CCCC1,i,i,i,i
COc1ccc(CNC(=O)N2CCN(S(=O)(=O)c3cccc(Br)c3)CC2)cn1,i,nt,nt,nt
O=C(N/N=C/c1ccc(O)cc1)c1[nH]c2ccc(Br)cc2c1-c1ccccc1,i,i,i,i
COc1ccc(NC(=O)CSc2nc3nc(-c4cccs4)cc(C(F)(F)F)c3c(=O)[nH]2)c(OC)c1,?,i,27µM,i
Oc1cccc(O)c1O,nt,i,nt,79µM
O=C(Cc1ccc(F)cc1)NCCNC(=O)c1cc(=O)[nH]c2ccccc12,i,nt,nt,nt
Cc1ccc(/C=C2\SC(=S)N(C(Cc3ccccc3)C(=O)O)C2=O)cc1 (stereo not given),35µM,i,?,50µM
CCc1nc(NCCCN2CCOCC2)c2oc3ccccc3c2n1,?,i,i,i
O=C(CCC[C@H]1NC[C@@H]2C[C@H]1CN(Cc1ccccc1)C2)NCC1CCCCC1,i,nt,nt,nt
CC1CCCN(c2nc3ccccc3nc2NS(=O)(=O)c2ccccc2)C1 (stereo not given),i,nt,nt,nt
CCCCN(CC)Cc1c(O)ccc2c(-c3ccccc3)cc(=O)oc12,i,i,27µM,i
COc1ccc(F)cc1S(=O)(=O)N1CCCN(S(=O)(=O)c2cc(F)ccc2OC)CC1,i,i,26.7µM,i
Cc1ccc2nc(-c3cccc(S(=O)(=O)N4CCCC4)c3)cn2c1,i,i,i,i
Cc1ccc(/C=N/n2c(C)cc(C)c(C#N)c2=O)cc1,i,i,i,i
CS(=O)(=O)C1=NSC2=NC(=O)/C(=C\c3ccc(-c4ccccc4)o3)C(=N)N21,nt,i,nt,nt
COc1ccccc1C(=O)NC1CC1,i,nt,nt,nt
COc1ccc(Cl)cc1C(=O)N1CCC2(CC1)NC(=O)N(c1ccccc1Cl)N2,1.8µM,nt,nt,nt
O=C(CN(CC(=O)N1CCOCC1)S(=O)(=O)c1ccc(Br)s1)N1CCOCC1,i,nt,24µM,i
Cc1ccc(OCC(=O)O/N=C(\N)Cc2ccc(Cl)cc2)cc1,i,i,2.7µM,i
COC[C@H]1C[C@@H](NCc2ccc(C)o2)[C@H](O)[C@@H]1O,i,nt,nt,nt
SMILES,12-LOX inh,GCN5L2 inh,PLK1 PBD block,VDR inh
N#CC(=C(N)Sc1ccccc1N)C(C#N)=C(N)Sc1ccccc1N,21.7µM,nt,nt,nt
Fc1ccccc1-c1noc(-c2nc(Cc3ccccc3)no2)n1,i,nt,nt,nt
COc1cccc(CN(C)CC(=O)NC2CCCCCC2)c1OC,i,nt,nt,nt
CCCNS(=O)(=O)c1ccc(CCC(=O)NCc2ccco2)cc1,?,i,30µM,i
COc1cccc(NC(=S)NC(=O)/C=C/c2ccco2)c1,i,i,i,i
Cc1cccc(N2CCN(c3ccc(NC(=O)c4ccccc4)cc3C(=O)O)CC2C)c1 (stereo not given),?,i,nt,i
Cc1ccc(NC(=O)CSc2nnc([C@H](C)NC(=O)OC(C)(C)C)o2)c(C)c1,?,i,i,i
Cc1ocnc1C(=O)NC1CC(c2nnc(Cn3cccn3)n2C)C1 (stereo not given),i,nt,nt,nt
Cc1ccccc1-c1cc(C(=O)NC(C)C)c2ccccc2n1,i,nt,nt,nt
N#Cc1nc(-c2ccco2)oc1N1CCN(CC(=O)Nc2ccccc2-c2ccccc2)CC1,i,nt,nt,nt
COc1ccc(CN2C=C(C(=O)OCc3noc(C4CCCC4)n3)C(C)=NS2(=O)=O)cc1,i,nt,nt,nt
CCN(CC)CCNS(=O)(=O)c1ccc(OC)c(Br)c1,3.5µM,i,i,i
Cc1ccccc1N/N=C1\CCCNC1=O,4.5µM,i,i,i
COC(=O)C1=C(C)N(C)C(=O)NC1c1ccc(Br)o1 (stereo not given),i,nt,nt,nt

# Compound activity deposited in PubChem by National Center for Advancing Translational Sciences (NCATS).
